# Laboratory results published in the supplement of paper PMC11482750.
# ± gives the standard deviation of the averaged measurements.
# Compound: CCC/C=C/C=O [trans-2-hexenal]
# Assay: control-subtracted net OSN firing rate; higher = stronger neuronal activation
# Settings: odorant dilution (vol/vol): 1/100
# Description: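 Single sensillum recordings from olfactory sensory neurons. The neurons sit in the maxillary palp or antennal sensilla of D. melanogaster (wild type, mutants, or at1 empty-neuron lines expressing Or42a homologs or the A181D S307P mutant) and of four Scaptomyza species. Each odorant was given as a 1 s pulse from 20 µl loaded on filter paper at 1:100 vol/vol, diluted in mineral oil (γ-hexalactone in DMSO). Spikes were counted in a 0.5 s window starting 0.2 s after onset, background was subtracted, the count was doubled, and the mean solvent-control response was subtracted.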
row,Target,control-subtracted net OSN firing rate [spikes/s]
1,S. pallida pb3a-like,109 ± 24
2,"Or67dGal4, UAS-Sfla Or42a3 at1",144 ± 32
3,Canton-S (D. melanogaster) pb1a,124 ± 31
4,S. flava pb3b-like,26 ± 42
5,S. pallida pb1b-like,-6.67 ± 7.2
6,"Or67dGal4, UAS-Spal Or42a at1",205 ± 10
7,S. hsui pb3a-like,147 ± 24
8,S. montana pb3a-like,3 ± 5.5
9,S. pallida pb3b-like,-10 ± 14
10,S. montana pb1a-like,145 ± 34
11,Canton-S (D. melanogaster) pb2a,4.86 ± 9.6
12,S. flava pb3a-like,-3.33 ± 9.6
13,S. hsui pb1b-like,-16.3 ± 10
14,S. hsui pb1a-like,115 ± 18
15,S. flava pb2b-like,15 ± 14
16,Canton-S (D. melanogaster) pb3b,-0.833 ± 5.7
17,S. montana pb2a-like,1 ± 8.5
18,S. pallida pb2a-like,8.33 ± 6

row,Target,control-subtracted net OSN firing rate [spikes/s]
1,Canton-S (D. melanogaster) pb1b,-5.33 ± 9
2,S. montana pb2b-like,5.67 ± 5.1
3,S. montana pb3b-like,8.33 ± 8.7
4,S. montana pb1b-like,-11.3 ± 8.9
5,S. flava pb1b-like,-17.7 ± 8.2
6,S. flava pb1a-like,152 ± 26
7,"Or67dGal4, UAS-Dmel Or42a at1",110 ± 52
8,S. pallida pb1a-like,103 ± 25
9,Canton-S (D. melanogaster) pb3a,0.167 ± 5.6
10,S. hsui pb2a-like,10 ± 12
11,Canton-S (D. melanogaster) pb2b,0.857 ± 11
12,S. hsui pb3b-like,-5 ± 4.2
13,S. hsui pb2b-like,15 ± 15
14,"Or67dGal4, UAS-Sfla Or42a2 at1",3.14 ± 12
15,"Or67dGal4, UAS-Sfla Or42a4 at1",179 ± 43
16,S. flava pb2a-like,1.67 ± 6.6
17,S. pallida pb2b-like,6.67 ± 10
